Results from the supplement of paper PMC6555819.

What was measured:
Test in all cases: PBM binding z-score (relative to random genomic background probes); higher = stronger binding; sequences stand for … in GC…GCGATTGACAGCGTAGAATGAAGG
[1] = test system: FXR:RXRa (NR concentration 270 nM, RXRa partner concentration 90 nM)
Procedure, shortened: (§1)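 Each nuclear receptor dimer, without ligand, was incubated for 1 h on custom Agilent 4×180K protein-binding microarrays. Binding was detected with antibodies against each partner (one per run), and scanned fluorescence was regression-normalized. The binding z-scores are referenced to random human genomic background probes.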

[2] = test system: LXRa:RXRa (NR concentration 270 nM, RXRa partner concentration 90 nM)
Procedure, shortened: as §1

[3] = test system: LXRa homodimer (NR concentration 270 nM)
Procedure, shortened: as §1

[4] = test system: LXRb:RXRa (NR concentration 270 nM, RXRa partner concentration 90 nM)
Procedure, shortened: as §1

[5] = test system: LXRb homodimer (NR concentration 270 nM)
Procedure, shortened: as §1

[6] = test system: PPARa:RXRa (NR concentration 270 nM, RXRa partner concentration 90 nM)
Procedure, shortened: as §1

[7] = test system: PPARg:RXRa (NR concentration 180 nM, RXRa partner concentration 90 nM)
Procedure, shortened: as §1

[8] = test system: PPARg:RXRa 270nM:90nM, anti-RXR (NR concentration 270 nM, RXRa partner concentration 90 nM)
Procedure, shortened: as §1

[9] = test system: PPARg:RXRa 30nM:10nM, anti-RXR (NR concentration 30 nM, RXRa partner concentration 10 nM)
Procedure, shortened: as §1

[10] = test system: PPARg:RXRa 90nM:30nM, anti-RXR (NR concentration 90 nM, RXRa partner concentration 30 nM)
Procedure, shortened: as §1

Sequence	PBM binding z-score [1]	PBM binding z-score [2]	PBM binding z-score [3]	PBM binding z-score [4]	PBM binding z-score [5]	PBM binding z-score [6]	PBM binding z-score [7]	PBM binding z-score [8]	PBM binding z-score [9]	PBM binding z-score [10]
CGTACTAGGTCACCAGGACAGTGAAGAGGTTGGA	3.85	2.7	0.154	2.01	-0.0806	4.67	7.91	6.32	3.8	5.83
TAGCCTAGGTCATTCAGGGGCCAGAATAGAAAGC	4.69	3.94	0.569	3.21	1.34	3.9	2.33	2.29	0.331	1.44
CGAACTAGGTCCAAGGACAGTGAAAGGCGACGTA	-0.44	-0.748	-0.421	-0.931	-1.24	0.459	1.53	2.19	0.583	1.69
AGTCAAAGGTCAGGACGAGGTAACGTAAAGCACG	7.52	5.96	0.926	4.9	1.48	6.17	8.88	7.95	4.99	7.2
TTACAAAGGTGAGCTGAGGTCGTTGATCCAACTC	2.66	3.19	-0.299	1.68	-0.674	2.86	1.57	2.39	0.713	1.38
CGAACTAGGTCACAGGACAGTGAAAGGCGACGTA	4.05	2.67	-0.102	1.78	-0.469	5.21	8.8	7.37	4.65	7.31
CAAACTAGGTCAAAGGTCAAACTCGAGCCAACCA	8.63	7.62	6.78	7.4	3.51	7.76	14.1	11.6	13.3	13.7
CGTCCAAGGTCAACAGGTCAGTGAAAGCGACGTG	7.08	5.58	1.56	4.45	0.945	5.84	5.65	6.07	2.82	4.88
ATATGTAGGTTAGGGTGATTCAGAAAGTAGGGAA	1.37	1.32	0.569	1.83	1.47	3.62	5.4	4.45	2.06	3.62
CGAACTAGGGCACCAGGACAGTGAAGAGGTTGGA	-0.211	-0.347	-0.377	-0.672	-1.24	2.31	4.04	3.54	1.13	2.7
CGAACTAGGTCAAAGGAGAGTGAAAGGCGACGTA	3.72	2.61	-0.0759	1.64	-0.486	5.05	8.9	7.8	7.23	8.14
ATCGAAAGGTCGAAAGTGAGTATACCCACCCGAA	3.56	3.24	0.172	2.67	0.816	3.74	2.17	2.5	1.05	2.05
CGTTCAAGGTCATAGGAGGTCAGTGAAGACAGAT	7.91	7.81	5.4	6.52	1.26	6.19	6.82	6.49	2.97	5.27
ATATGTAGGTTACATGCGGGTCATTCAGGCTATG	2.21	4.55	0.959	2.66	0.785	4.22	5.9	5.3	2.6	4.65
CCTTACGGGTCACTCCAGGTTCTAGCATCGGAGT	4.8	4.87	0.141	2.7	-0.137	4.28	2.96	3.49	0.999	2.15
CCTTACGGGTCAGGGTTATAGCACGGGTGGTACG	3.45	2.22	-0.256	1.95	-0.0988	3.9	2.72	3.18	0.621	1.96
AGTCAAAGTTCTTCTAGGTAACGTAAGATATGCT	0.261	-0.366	0.0883	-0.0374	0.0414	0.304	0.844	1.16	0.354	0.549
ATATGTGGGTTAGGGTCATTCAGAAAGTAGGGAA	5.21	4.67	1.97	5.31	3.87	5.7	7.6	6.42	3.82	5.8
CGAACTAGGGCAAAGGACAGTGAAAGGCGACGTA	-0.161	-0.272	-0.336	-0.481	-1.45	3.45	9.04	7.51	8.13	8.74
GCATATAGGTAATTCAAGGTGAAAGTCCGATTGT	0.457	4.97	0.799	2.13	-0.412	1.9	0.967	1.51	0.0519	0.865
CGAACTAGGTCACCAGGACCGTGAAGAGGTTGGA	3.87	2.36	-0.1	1.5	-0.339	4.88	8.27	6.8	4.02	6.42
ATCGAAAGGTCGAAGGTGAGTCTACCCACCCGAA	4.39	3.59	-0.0971	2.87	0.861	4.78	4.36	5.19	2.51	4.21

Sequence	PBM binding z-score [1]	PBM binding z-score [2]	PBM binding z-score [3]	PBM binding z-score [4]	PBM binding z-score [5]	PBM binding z-score [6]	PBM binding z-score [7]	PBM binding z-score [8]	PBM binding z-score [9]	PBM binding z-score [10]
TTACCGAGGTGAAAGGTCGTTGATGCACGCCTTG	3.99	3.64	0.332	3.53	-0.52	5.85	9.29	8.26	7.84	9.2
ATATGCAGGTTATCGGGTCATTCAGTTTGCGCAT	3.37	3.44	1.57	3.03	0.832	4.13	4.45	4.25	1.56	3.42
ATATGTAGGTTTGGGTCATTCAGAAAGTAGGGAA	1.74	1.71	0.946	2.49	1.68	3.1	2.34	2.64	1.4	2.29
ATATGTAGGTTATGGTCATTCAGAAAGTAGGGAA	1.06	1.36	0.432	1.37	0.916	3.29	4.98	4.06	2.18	3.32
ATATGTAGGTCAGCTGGGGTCATTCAGACTAGGC	6.69	6.41	5.01	5.39	1.51	6.15	9	7.13	5.31	7.16
TATTGTAGATCAAAGGTTAAGAAAGCCGAAGCCT	1.52	2.61	0.529	2.07	0.724	4.99	8.15	8.41	7.59	9.21
CGAACTTGGTCAAAGGACAGTGAAAGGCGACGTA	-0.082	-0.109	-0.799	-0.227	-0.688	1.25	3.15	4.34	2.21	4.07
CAAACTAGGTCACCGGAAAGTCAAAGTCCGCATG	4.54	3.74	0.834	2.79	0.685	5.64	9.52	7.27	5.72	7.23
GATACAGGGTGAAGGCCAGAGTACGCGTATTGAT	-0.425	-0.357	-0.615	-0.42	-0.925	1.08	1.41	1.72	0.138	0.958
CCAACTAGGTCACCAGGACAGTGAAGAGGTTGGA	4.24	2.6	0.434	1.91	0.121	4.66	8.3	6.53	3.83	6.09
CGTCAAAGTTCTAGGTAACGTAACAGAAAGCAGC	-0.164	-0.199	0.179	0.0595	-0.169	0.259	0.641	0.228	-0.178	0.017
CGTCCAAGGTAAGAGAGGTCAGTGAATGCCGAGT	1.6	2.42	1.66	1.72	-0.936	2.53	0.401	1.2	-0.312	0.249
CCGACTGGGGCAACGGTTACCATACTCAGTACGA	-0.245	-0.501	-0.164	-0.317	-1.33	1.25	3.08	4.07	2.04	3.93
ATATGTAGGTTAGGGTCATGCAGAAAGTAGGGAA	4.77	4.14	0.926	4.29	1.21	5.74	7.7	6.66	4.91	6.3
CGAACTAAGTCATTGACAGGACAGTGAATAGTAA	-0.324	-0.239	-0.0692	-0.347	-0.466	-0.0981	0.241	0.0844	-0.211	-0.239
AAATGTAGGTTAGGGTCATTCAGAAAGTAGGGAA	5.35	4.2	1.68	4.67	1.5	5.81	8.25	6.63	5.16	6.92
ATATGTATGTTAGGGTCATTCAGAAAGTAGGGAA	4.58	3.8	1.34	4.19	1.46	4.84	4.3	3.99	1.85	3.4
CGAACTAGGTCAAAGGACAGTGATAGGCGACGTA	3.8	2.62	0.0431	1.64	-0.0452	5.27	10.2	8.27	8.49	9.35
CGAACTAGGTCACCAGGACTGTGAAGAGGTTGGA	4.32	2.55	-0.155	1.59	-0.403	5.08	8.54	6.81	4.45	6.79
CGAACTAGGTCAGAACAGTACAGTGAAGGATGAT	1.08	0.839	0.06	0.623	-0.447	2.86	5.05	4.39	1.99	3.68
CGAACTAGGTCACCAGGAGAGTGAAGAGGTTGGA	3.86	2.33	-0.171	1.33	-0.287	4.87	8.26	6.73	4.58	6.24
CGTCCAAGGTCAATGCTAGGTCACTGAAAGCATT	6.84	5.66	3.98	4.6	0.791	5.16	4.37	5.11	1.68	3.62
